Bioassay records: PubChem BioAssay, National Center for Advancing Translational Sciences (NCATS)
MCF10A rerep – induces DNA re-replication in MCF 10a normal breast cells | MCF 10A DNA re-replication, Hoechst nuclear intensity, 48 h | Potency, µM (titrated, usually from 46.1 µM), actives largely listed as activators | 2.9% of 350,000 active | AID 624296; note: nearly all actives have a fitted effect of over 50% in size
ELG1 repair inh – inhibitors of ELG1-dependent DNA repair in HEK293T cells; Potency, µM (highest dose often 46.1 µM), actives largely listed as inhibitors; 2.3% of 330,000 active; HEK293T ELG1-luciferase reporter, luminescence, 16 h; DNA damage induced by 5-fluorouridine; note: nearly all actives have a fitted effect of over 55% in size
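Reporter activity after DNA damage by 5-fluorouridine is monitored. Compound-treated cells incubate 16 hr at 37 °C, then ONE-Glo is added for 30 min before luminescence reading.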
SW480 rerep – induces DNA re-replication in SW480 colon adenocarcinoma cells. 1.8% of 340,000 active. AID 624297. SW480 DNA re-replication, Hoechst DNA content imaging, 48 h. Potency, µM (highest dose often 46.1 µM), most hits filed as activators; note: nearly all actives have a fitted effect of over 55% in size
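Quantitative HTS format with DMSO vehicle controls; 48 hr drug incubation at 37 C, then 40 min Hoechst staining and scanning imager measurement at 405 nm excitation.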
KB-3-1 tox – KB-3-1 parental cell cytotoxicity; KB-3-1 viability, CellTiter-Glo ATP luminescence, 72 h; Potency, µM (doses to about 46.1 µM), hits mostly cytotoxic; 1.4% of 400,000 active; AID 1347075; note: nearly all actives have a fitted effect of over 60% in size
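Here the drug-naive KB-3-1 line serves as comparator for MDR sub-line selectivity; cells received compound titrations, 72 h at 37 °C, then CellTiter-Glo readout.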
KB-V1 MDR tox – KB-V1 MDR subline cytotoxicity | KB-V1 MDR cells viability, CellTiter-Glo, 72 h | Potency, µM (series often up to 46.1 µM), most hits filed as cytotoxic | 3.4% of 400,000 active | AID 1347076; note: nearly all actives have a fitted effect of over 60% in size
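In this primary screen, KB-V1 cells overexpressing P-gp are incubated with library compounds (lowest to highest concentration) for 72 h at 37 degrees C before a luminescent ATP viability read.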
Large screens that a line does not name were inactive. An excerpt weighted towards active compounds, which were near 8.1% of everything screened. Calls come from the whole dose curve; as a rule, active = well fitted curve in the direction sought with a large enough effect; inconclusive = small, poorly fitted or top-dose-only effect, or another doubt; inactive = no such curve, though single readings can be large; an effect the other way counts as inactive or inconclusive.

Cc1onc(-c2ccccc2Cl)c1C(=O)N1CCN(c2ccccc2)CC1	KB-V1 MDR tox 20.6µM
CCCOc1c(Br)cc(C(=O)OCc2cc(=O)n3ccsc3n2)cc1OC	KB-3-1 tox inconclusive (no result: ELG1 repair inh)
O=C1CCC(C(=O)OCC(=O)N2N=C3/C(=C/c4ccccc4)CCCC3C2c2ccccc2)N1 (stereo not given)	KB-3-1 tox 20.6µM, KB-V1 MDR tox inconclusive
COc1ccc(NC(=O)c2cncc(Br)c2)c(S(=O)(=O)N2CCOCC2)c1	ELG1 repair inh 11µM
Cc1csc(NC(=O)c2cc(-c3ccco3)nc3ccccc23)n1	ELG1 repair inh 21µM
COc1ccc(S(=O)(=O)N2CCCc3ccccc32)cc1OC	ELG1 repair inh inconclusive, SW480 rerep inconclusive, KB-3-1 tox inconclusive
CCOc1cccc2sc(NC(=O)CCS(=O)(=O)c3ccccc3)nc12	MCF10A rerep 21µM, ELG1 repair inh inconclusive, SW480 rerep 21µM, KB-3-1 tox inconclusive, KB-V1 MDR tox inconclusive
O=C(c1ccccc1)c1cccn1CC(=O)N1CCCCCC1	none
C=CCn1c(=O)c2c3c(sc2n2c(Nc4ccc(C(=O)OCC)cc4)nnc12)CCCC3	SW480 rerep 13µM
CCOc1ccc2nc(SCC(=O)c3ccc(C)s3)sc2c1	ELG1 repair inh inconclusive
COc1cc(NC(=O)c2cc3ccccc3cc2O)c(OC)cc1Cl	MCF10A rerep inconclusive, ELG1 repair inh inconclusive, KB-3-1 tox inconclusive, KB-V1 MDR tox inconclusive
COc1ccc(C(=O)Nc2nc(C)c3cc4c(cc3n2)OCO4)cc1	MCF10A rerep inconclusive
COc1ccccc1OCC(=O)NCC1CCCCC1	ELG1 repair inh inconclusive, KB-V1 MDR tox 21µM
COCCN(CCOC)Cc1cc(=O)oc2cc(C)cc(C)c12	none (no result: MCF10A rerep, ELG1 repair inh, SW480 rerep)
CC(=O)c1cn(C2OC(CO)C3OC(C)(C)OC32)c(=O)n(C)c1=O (stereo not given)	none (no result: ELG1 repair inh)
O=C(Cc1cccs1)Nc1ccc(-c2nnc(-c3ccccc3)o2)cc1	none (no result: ELG1 repair inh)
CCOC(=O)c1c(/N=C/N(C)C)sc(/C=N/Nc2ccccc2)c1-c1ccc(Cl)cc1	MCF10A rerep 21µM, SW480 rerep inconclusive
CCOc1ccc2c(c1)C(=O)C(=O)N2CC1COc2ccccc2O1 (stereo not given)	MCF10A rerep inconclusive, SW480 rerep 8.2µM, KB-3-1 tox 13µM
Nc1ccc2nc(SCc3ccccc3F)sc2c1	MCF10A rerep 21µM, ELG1 repair inh inconclusive
CCc1ccccc1S(=O)(=O)Cc1ccc(C(=O)N2CCN(c3ccccc3OC)CC2)o1	ELG1 repair inh 23µM, SW480 rerep inconclusive, KB-V1 MDR tox inconclusive
C=CCn1c(C)cc(C(=O)CSc2nc3ccccc3o2)c1C	MCF10A rerep 23.1µM, ELG1 repair inh inconclusive, SW480 rerep inconclusive, KB-3-1 tox inconclusive, KB-V1 MDR tox 14.6µM
c1ccc(C2[C@H]3CN(Cc4cccnc4)[C@H](c4ccccc4)C34CC2(c2cccnc2)C4)cc1 (stereo not given in full)	MCF10A rerep inconclusive, KB-3-1 tox inconclusive, KB-V1 MDR tox 20.6µM
CCCNC(=O)c1ccc2c(c1)sc1nc(-c3ccc(C)cc3)cn12	none (no result: MCF10A rerep, ELG1 repair inh, SW480 rerep)
CC(=O)OC1[C@H](Oc2c(O)c(C)c3c4c2[C@@H](C)CC[C@@H]4[C@@H](C)C[C@@H]3C=C(C)C)OC[C@@H](O)[C@@H]1O (stereo not given in full)	MCF10A rerep inconclusive
O=C(NCCc1ccc(Cl)cc1)C(=O)NCC(c1cccs1)S(=O)(=O)c1ccccc1 (stereo not given)	none (no result: MCF10A rerep, ELG1 repair inh, SW480 rerep)
COc1ccc(NC(=O)c2sc(=O)n(Cc3ccc4ccccc4c3)c2C)cc1OC	KB-V1 MDR tox inconclusive (no result: MCF10A rerep, ELG1 repair inh, SW480 rerep)
COc1ccccc1-n1c(SCC(=O)Nc2cc(C)on2)nc2c([nH]c3ccccc32)c1=O	MCF10A rerep inconclusive, KB-3-1 tox inconclusive, KB-V1 MDR tox inconclusive
CCCCCCCCN1[C@@H](CC(=O)OC)c2cc(C(F)(F)F)ccc2S1(=O)=O	KB-V1 MDR tox inconclusive (no result: ELG1 repair inh)
CO/N=C1\CCCc2c(C(=O)NN)sc(SC)c21	MCF10A rerep 16µM, ELG1 repair inh inconclusive, SW480 rerep inconclusive
Cc1ccc(C(=O)NCCOc2cccc3cccnc23)cc1Cl	KB-V1 MDR tox inconclusive
COc1cc(OC)cc(-c2oc(=O)c3cc(OC)c(OC)cc3c2C#CCCO)c1	ELG1 repair inh inconclusive
CC1=NN(c2ccc(Br)cc2)C(=O)/C1=C/c1ccc(-c2ccccc2C(=O)O)o1	MCF10A rerep 23µM
